By AC50 is commonly meant the concentration giving half of the maximal activity seen.

The structures appear in SMILES notation. Records with an inconclusive call do not appear. A structure can be active in one record and inactive in another. Activity calls are given as the source filed them. Rule for the calls: active = hit-call score of the fitted dose curve at least 0.9, where 1 is the maximum; inconclusive = response in the unintended direction; inactive = score below 0.9.

Sequence of Nuclear receptor subfamily 1 group I member 2 (Homo sapiens) (O75469 whole entry, looked up): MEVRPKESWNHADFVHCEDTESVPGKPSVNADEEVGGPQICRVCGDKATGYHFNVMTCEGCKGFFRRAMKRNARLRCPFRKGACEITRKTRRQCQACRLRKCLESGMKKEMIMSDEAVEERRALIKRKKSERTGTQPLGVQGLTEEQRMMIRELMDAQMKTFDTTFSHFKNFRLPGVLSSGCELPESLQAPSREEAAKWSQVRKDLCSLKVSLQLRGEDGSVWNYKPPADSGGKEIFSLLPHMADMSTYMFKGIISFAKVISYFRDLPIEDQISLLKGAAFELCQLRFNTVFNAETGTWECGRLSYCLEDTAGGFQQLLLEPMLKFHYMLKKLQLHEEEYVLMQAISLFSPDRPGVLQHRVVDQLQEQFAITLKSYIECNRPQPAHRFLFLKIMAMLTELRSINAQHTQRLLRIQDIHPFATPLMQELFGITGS

In the experiment the target is Nuclear receptor subfamily 1 group I member 2 (Homo sapiens) (UniProt O75469). Put plainly: ATG_PXR_TRANS: Attagene TRANS-FACTORIAL HepG2 Assay for human Pregnane X Receptor (PXR) (AID 2283008). On the procedure:
ATG_TRANS is a cell-based, multiplexed-readout assay that uses HepG2, a human liver cell line, with measurements taken at 24 hours after chemical dosing in a 24-well plate.ATG_PXR_TRANS is one of 30 assay component(s) measured or calculated from the ATG_TRANS assay. It is designed to make measurements of mRNA induction, a form of inducible reporter, as detected with fluorescence intensity signals by Reverse transcription polymerase chain reaction (RT-PCR) and Capillary electrophoresis technology.Data from the assay component ATG_PXR_TRANS was analyzed into 1 assay endpoint. This assay endpoint, ATG_PXR_TRANS, was analyzed in the positive analysis fitting direction relative to DMSO as the negative control and baseline of activity. Using a type of inducible reporter, measures of mRNA for gain-of-signal activity can be used to understand the reporter gene at the transcription factor-level as they relate to the gene NR1I2. Furthermore, this assay endpoint can be referred to as a primary readout, because this assay has produced multiple assay endpoints where this one serves a reporter gene function. To generalize the intended target to other relatable targets, this assay endpoint is annotated to the nuclear receptor intended target family, where the subfamily is non-steroidal.
Human liver HepG2 cells are transiently transfected with multiple reporter transcription units (MRTUs) in 6-well plates using FuGene 6 reagent (Roche; 3 ml FuGene/1 mg DNA). The MRTU constructs are regulated by a cis-regulating element (promoter). […] A major difference between the CIS and TRANS system is that in CIS activities of endogenous TFs are measured, whereas the TRANS assay evaluates changes in activities of exogenous, chimeric NR-Gal4 proteins. […] At the end of 24 hour incubation, total RNA was isolated using TriZol reagent (Invitrogen). The isolated RNA is then reverse-transcribed using oligo(dT) primer and Mo-MLV reverse transcriptase (Invitrogen) with DNAse I (Ambion) treatment for 30 min. The one-tenth of the produced cDNA was amplified by PCR using Taq DNA polymerase (Invitrogen) and two reporter sequence-specific primers. The PCR products were fluorescently labeled by primer extension with 6-arboxyfluorescein (6-FAM) 5'-labeled reporter sequence-specific primer (2 min at 95 C, 20 s at 68 C and 10 min at 72 C) and these products were digested with 5U of HpaI (New England Biolabs) for 2h at 37 C. The fragments were purified using Qiaquick PCR columns (Qiagen), analyzed on an ABI 3130xL genetic analyzer (Applied Biosystems) with peak positions identified by using a set of X-rhodamine (ROX)-labeled MapMarker1000 molecular weight standards (BioVentures). The raw capillary electrophoresis data was processed using Attagraph software (Attagene).
With `Oc1cc(Cl)ccc1Oc1ccc(Cl)cc1Cl`, the result was inactive. `O=[N+]([O-])c1c(Cl)c(Cl)c(Cl)c(Cl)c1Cl`: the result was inactive. Consider `CC(C)N(C(=O)COc1nnc(C(F)(F)F)s1)c1ccc(F)cc1`, for which the half-maximal activity concentration (AC50) is 10.7 µM (active). In the case of `Oc1ccc(Cl)cc1Cc1ccccc1`, the outcome was inactive and the AC50 was 6.4 µM (active) [middle of 5 runs]. In the case of `O=C(O)COc1ccc(Cl)cc1Cl`, the outcome was inactive. Regarding `Cc1cc(C)nc(NC(=O)NS(=O)(=O)c2ccccc2C(=O)OC2COC2)n1`, the outcome was inactive. The same measure, in the same setting: then `COP(=S)(OC)Oc1ccc([N+](=O)[O-])cc1`, with “inactive”. On the same count and under the same terms, then `O=C(O)CCCOc1ccc(Cl)cc1Cl`, with “inactive”; and `CCC(C)(NC(=O)c1cc(Cl)c(C)c(Cl)c1)C(=O)CCl` (stereo not given), with “inactive”. Take `N#Cc1c(Cl)c(Cl)c(Cl)c(C#N)c1Cl`: the AC50 is 0.324 µM (active). As for `COC(=O)c1ccccc1S(=O)(=O)NC(=O)Nc1nc(C)nc(OC)n1`, the outcome was inactive.

For the compound `Cc1[nH]c(=O)n(C(C)(C)C)c(=O)c1Cl`, the result was inactive. `CCCN(CCC)c1c([N+](=O)[O-])cc(C(F)(F)F)cc1[N+](=O)[O-]`: the half-maximal activity concentration (AC50) was 10.6 µM (active). As to `O=S(=O)(O)C(F)(F)C(F)(F)C(F)(F)C(F)(F)C(F)(F)C(F)(F)C(F)(F)C(F)(F)F`, the result was inactive.

For `COC(=O)c1ccccc1S(=O)(=O)NC(=O)N(C)c1nc(C)nc(OC)n1`, the outcome was inactive. Still for that read-out and setting: under `CNC(=O)Oc1ccccc1OC(C)C` stands “inactive”. `CC(C)(C)C(O)C(Oc1ccc(Cl)cc1)n1cncn1` (stereo not given): the compound was called inactive and the half-maximal activity concentration (AC50) is 434 nM (active) [middle of 5 runs]. `C[C@H]1[C@H](c2ccc(Cl)cc2)SC(=O)N1C(=O)NC1CCCCC1`: the call was inactive. On to `O=C1c2ccccc2C(=O)N1SC(Cl)(Cl)Cl`, for which the call was inactive. As for `O=C(Nc1ccccc1)Nc1cnns1`, the compound was classed as inactive. For `COC(=O)c1ccccc1CS(=O)(=O)NC(=O)Nc1nc(OC)cc(OC)n1`, the compound was classed as inactive. Take `CC1(C)C(C=C(Cl)Cl)C1C(=O)OC(C#N)c1ccc(F)c(Oc2ccccc2)c1` (stereo not given): the AC50 was 21.6 µM (active). On the same count and under the same terms, under `CC(C)OC(=O)Nc1cccc(Cl)c1` stands 65.4 µM (active).

`CNC(=O)Oc1cccc(N=CN(C)C)c1`: the call was inactive.

For `CCc1ccc(C(=O)NN(C(=O)c2cc(C)cc(C)c2)C(C)(C)C)cc1`, the outcome was inactive. Still for that read-out and setting: then `O=S1OCC2C(CO1)C1(Cl)C(Cl)=C(Cl)C2(Cl)C1(Cl)Cl` (stereo not given), with “inactive”. Turning to `CCCN(CCOc1c(Cl)cc(Cl)cc1Cl)C(=O)n1ccnc1`, the AC50 is 2.96 µM (active) and the outcome was inactive.

Regarding `COc1cc(OC)nc(NC(=O)NS(=O)(=O)c2cc(NC=O)ccc2C(=O)N(C)C)n1`, the result was inactive.

For `OCCOc1ccccc1`, the call was inactive.

`CNC(=O)CSP(=S)(OC)OC`: the result was inactive.

Turning to `CCC(C)Nc1c([N+](=O)[O-])cc(C(C)(C)C)cc1[N+](=O)[O-]` (stereo not given), the half-maximal activity concentration (AC50) was 8.2 µM (active). Turning to `N#CN`, the result was inactive. As to `CCOC1Oc2ccc(OS(C)(=O)=O)cc2C1(C)C` (stereo not given), the AC50 was 29.6 µM (active).

Regarding `COc1nn(CSP(=S)(OC)OC)c(=O)s1`, the compound was classed as inactive. Still for that read-out and setting: under `CC1(c2ccc(Oc3ccccc3)cc2)OC(=O)N(Nc2ccccc2)C1=O` (stereo not given) stands “inactive”; under `CNC(=O)/C=C(\C)OP(=O)(OC)OC`, “inactive”.

Take `COP(=S)(OC)Oc1ccc(SC)c(C)c1`: the AC50 is 39.3 µM (active).

The record behind these values is PubChem BioAssay (EPA / NIEHS).
